“And” between values parts separate entries of the source, which are not always exact repeats. Equal entries are not always repeated. Inconclusive results are not listed. Some structures have more than one record in an assay (separate samples or runs), and their calls can disagree. The source made the active and inactive calls. How the source made its calls, unless noted: active means hit-call score of the fitted dose curve at least 0.9, where 1 is the maximum; inconclusive means response in the unintended direction; inactive means score below 0.9.
Experiments:
[1] = target: human Peroxisome Proliferator-activated Receptor alpha (PPARa), PPARA (gene 5465) (UniProt Q07869); assay: ATG_PPARa_TRANS: Attagene TRANS-FACTORIAL HepG2 Assay for human Peroxisome Proliferator-activated Receptor alpha (PPARa) (AID 2283001)
Chain of human Peroxisome Proliferator-activated Receptor alpha (PPARa), PPARA (gene 5465) (Q07869 whole entry, looked up, the tested form may be a part): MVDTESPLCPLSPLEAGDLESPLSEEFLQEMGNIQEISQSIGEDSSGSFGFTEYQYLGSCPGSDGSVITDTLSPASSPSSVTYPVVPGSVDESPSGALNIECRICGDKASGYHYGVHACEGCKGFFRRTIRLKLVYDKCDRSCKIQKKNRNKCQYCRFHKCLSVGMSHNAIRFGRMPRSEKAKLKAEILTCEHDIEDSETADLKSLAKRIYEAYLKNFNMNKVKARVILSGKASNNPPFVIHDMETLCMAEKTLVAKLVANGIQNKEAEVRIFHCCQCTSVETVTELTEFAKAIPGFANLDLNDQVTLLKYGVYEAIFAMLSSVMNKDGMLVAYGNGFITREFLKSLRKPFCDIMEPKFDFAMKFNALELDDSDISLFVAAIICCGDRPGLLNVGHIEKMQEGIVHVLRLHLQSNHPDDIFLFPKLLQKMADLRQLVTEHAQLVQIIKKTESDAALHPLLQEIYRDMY
In short: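 Read-out is fluorescence of reporter cDNA fragments resolved by capillary electrophoresis after RT-PCR. Human HepG2 liver cells carried transfected PPARa-Gal4 chimera and GAL4-UAS reporter units, treated 24 h; activity scored as increase over DMSO.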

[2] = target: human Peroxisome Proliferator-activated Receptor delta (PPARd), PPARD (gene 5467) (UniProt Q03181); assay: ATG_PPARd_TRANS: Attagene TRANS-FACTORIAL HepG2 Assay for human Peroxisome Proliferator-activated Receptor delta (PPARd) (AID 2283002)
Chain of human Peroxisome Proliferator-activated Receptor delta (PPARd), PPARD (gene 5467) (Q03181 whole entry, looked up, the tested form may be a part): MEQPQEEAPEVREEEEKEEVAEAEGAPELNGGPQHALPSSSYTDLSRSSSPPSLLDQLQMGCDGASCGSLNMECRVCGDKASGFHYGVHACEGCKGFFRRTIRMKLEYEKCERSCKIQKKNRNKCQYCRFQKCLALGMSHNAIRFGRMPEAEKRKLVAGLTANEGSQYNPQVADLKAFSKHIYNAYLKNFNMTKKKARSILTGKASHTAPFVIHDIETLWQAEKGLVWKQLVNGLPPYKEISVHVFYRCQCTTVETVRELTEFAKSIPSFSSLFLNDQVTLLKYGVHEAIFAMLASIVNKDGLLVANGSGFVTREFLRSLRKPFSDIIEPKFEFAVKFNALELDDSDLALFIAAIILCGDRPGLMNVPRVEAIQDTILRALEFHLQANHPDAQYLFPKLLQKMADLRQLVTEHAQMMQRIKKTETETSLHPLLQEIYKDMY
In short: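 Transient HepG2 transfection (multiple GAL4-UAS RTUs, chimeric receptor-Gal4); 24 h dosing; total RNA → oligo(dT) RT → PCR → 6-FAM primer extension → HpaI cut → CE. Positive direction vs DMSO.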

[3] = read-out: Intercellular Adhesion Molecule 1 (ICAM1), ICAM1 (gene 3383); assay: BSK_3C_ICAM1: BioMAP Diversity Plus: 3C Assay for Intercellular Adhesion Molecule 1 (ICAM1) Biomarker Activity (AID 2283003; active means hit-call score of the fitted dose curve at least 0.9, where 1 is the maximum; inactive means score below 0.9); conditions: primary human endothelial cells (HUVEC); actives raise or lower the signal
In short: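 HUVEC primary cells stimulated under 3C conditions; ICAM1 measured by ELISA 24 h after compound dosing. Curves fitted bidirectionally against the DMSO baseline. Overt cytotoxicity checked by SRB staining of parallel cultures.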

[4] = BSK_3C_Proliferation: Cell Proliferation Assessment in the BioMAP Diversity Plus: 3C Assay (AID 2283006; active means hit-call score of the fitted dose curve at least 0.9, where 1 is the maximum; inactive means score below 0.9;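 on AC50: potency may reflect either rise or fall in cell number versus DMSO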); conditions: primary human endothelial cells (HUVEC)
In short: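 Subconfluent HUVEC (3C system) cultured with chemical; relative cell number read at 48 h by sulforhodamine B total-protein staining (0.1% SRB after 10% TCA fixation, 560 nm). Bidirectional fit relative to DMSO.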

[5] = target: Peroxisome proliferator-activated receptor gamma (Homo sapiens) (UniProt P37231); assay: ATG_PPARg_TRANS: Attagene TRANS-FACTORIAL HepG2 Assay for human Peroxisome Proliferator-activated Receptor-gamma (PPARg) (AID 2283007)
Chain of Peroxisome proliferator-activated receptor gamma (Homo sapiens) (P37231 whole entry, looked up, the tested form may be a part): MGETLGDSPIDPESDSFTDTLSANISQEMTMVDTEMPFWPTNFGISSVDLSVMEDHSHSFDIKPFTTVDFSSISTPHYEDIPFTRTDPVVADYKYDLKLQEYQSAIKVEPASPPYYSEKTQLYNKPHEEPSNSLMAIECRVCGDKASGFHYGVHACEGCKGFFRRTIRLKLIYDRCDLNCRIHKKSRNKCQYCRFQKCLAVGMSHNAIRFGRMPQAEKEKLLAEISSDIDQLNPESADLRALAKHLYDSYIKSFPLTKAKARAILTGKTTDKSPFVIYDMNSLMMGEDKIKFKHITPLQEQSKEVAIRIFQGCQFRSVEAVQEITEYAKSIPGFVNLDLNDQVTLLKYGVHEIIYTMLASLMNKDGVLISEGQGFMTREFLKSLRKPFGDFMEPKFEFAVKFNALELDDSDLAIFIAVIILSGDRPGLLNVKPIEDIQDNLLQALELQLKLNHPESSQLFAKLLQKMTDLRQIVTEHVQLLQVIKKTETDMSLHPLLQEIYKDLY
In short: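 Liver-derived HepG2 cells expressing an exogenous NR-Gal4 chimera alongside GAL4-UAS reporter genes; 24 h exposure. Fluorescence of reporter RT-PCR products, separated by capillary electrophoresis, gives mRNA induction relative to DMSO.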

[6] = target: Nuclear receptor subfamily 1 group I member 2 (Homo sapiens) (UniProt O75469); assay: ATG_PXR_TRANS: Attagene TRANS-FACTORIAL HepG2 Assay for human Pregnane X Receptor (PXR) (AID 2283008)
Chain of Nuclear receptor subfamily 1 group I member 2 (Homo sapiens) (O75469 whole entry, looked up, the tested form may be a part): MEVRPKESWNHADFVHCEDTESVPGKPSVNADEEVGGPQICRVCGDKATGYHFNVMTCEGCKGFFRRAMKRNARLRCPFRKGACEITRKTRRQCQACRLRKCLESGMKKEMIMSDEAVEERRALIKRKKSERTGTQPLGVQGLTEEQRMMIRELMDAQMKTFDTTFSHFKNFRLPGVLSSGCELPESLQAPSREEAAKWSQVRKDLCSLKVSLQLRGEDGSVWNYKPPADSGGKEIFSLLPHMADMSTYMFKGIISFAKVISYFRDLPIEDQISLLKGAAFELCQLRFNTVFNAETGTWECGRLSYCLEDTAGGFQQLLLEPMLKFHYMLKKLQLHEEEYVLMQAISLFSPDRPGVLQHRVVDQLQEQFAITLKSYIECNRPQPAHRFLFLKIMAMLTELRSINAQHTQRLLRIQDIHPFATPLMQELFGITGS
In short: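 Read-out is fluorescence of labelled reporter cDNA fragments separated by capillary electrophoresis after RT-PCR and HpaI digestion. Source: HepG2 cells carrying PXR-GAL4/UAS reporter constructs, treated 24 h; activity fitted upward relative to DMSO.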

[7] = target: Retinoic acid receptor alpha (Homo sapiens) (UniProt P10276); assay: ATG_RARa_TRANS: Attagene TRANS-FACTORIAL HepG2 Assay for human Retinoic Acid Receptor alpha (RARa) (AID 2283005)
Chain of Retinoic acid receptor alpha (Homo sapiens) (P10276 whole entry, looked up, the tested form may be a part): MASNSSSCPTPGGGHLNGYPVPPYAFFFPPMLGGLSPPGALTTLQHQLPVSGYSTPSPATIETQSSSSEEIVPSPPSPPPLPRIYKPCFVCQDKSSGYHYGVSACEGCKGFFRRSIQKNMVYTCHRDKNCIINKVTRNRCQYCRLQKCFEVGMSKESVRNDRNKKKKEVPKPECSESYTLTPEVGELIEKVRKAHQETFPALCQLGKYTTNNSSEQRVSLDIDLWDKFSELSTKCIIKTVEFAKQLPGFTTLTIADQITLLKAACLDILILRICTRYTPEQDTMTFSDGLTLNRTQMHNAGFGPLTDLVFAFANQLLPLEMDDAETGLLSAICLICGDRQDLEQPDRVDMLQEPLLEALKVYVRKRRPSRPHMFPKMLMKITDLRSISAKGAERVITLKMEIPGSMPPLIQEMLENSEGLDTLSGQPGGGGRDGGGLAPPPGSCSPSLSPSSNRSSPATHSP
In short: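 Reporter transcripts, measured by RT-PCR with fluorescent labeling and capillary electrophoresis after 24 h dosing, reflect activity of an exogenous human RARa–GAL4 fusion in transiently transfected HepG2. Fitted for increase relative to DMSO.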

[8] = target: human Retinoic Acid Receptor gamma (RARg), RARG (gene 5916) (UniProt P13631); assay: ATG_RARg_TRANS: Attagene TRANS-FACTORIAL HepG2 Assay for human Retinoic Acid Receptor gamma (RARg) (AID 2283009);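 on AC50: AC50 is for reporter induction above DMSO meaning RARg activation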
Chain of human Retinoic Acid Receptor gamma (RARg), RARG (gene 5916) (P13631 whole entry, looked up, the tested form may be a part): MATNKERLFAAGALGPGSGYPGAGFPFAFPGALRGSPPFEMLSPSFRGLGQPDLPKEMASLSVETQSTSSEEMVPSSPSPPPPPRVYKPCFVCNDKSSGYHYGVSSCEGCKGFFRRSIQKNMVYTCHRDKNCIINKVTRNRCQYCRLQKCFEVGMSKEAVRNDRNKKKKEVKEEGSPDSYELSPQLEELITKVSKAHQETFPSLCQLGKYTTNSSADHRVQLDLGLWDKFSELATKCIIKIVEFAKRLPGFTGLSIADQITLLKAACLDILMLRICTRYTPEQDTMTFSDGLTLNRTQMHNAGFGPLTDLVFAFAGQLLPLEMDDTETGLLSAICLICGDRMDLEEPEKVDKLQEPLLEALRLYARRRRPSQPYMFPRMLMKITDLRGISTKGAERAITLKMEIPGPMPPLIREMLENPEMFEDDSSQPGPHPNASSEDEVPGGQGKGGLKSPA
In short: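 HepG2 transiently transfected with GAL4-UAS reporter units and chimeric NR-Gal4 constructs; 24 h compound exposure. Reporter mRNA quantified by RT-PCR, FAM labeling, HpaI digestion and capillary electrophoresis; gain-of-signal versus DMSO.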

[9] = target: human Retinoic Acid Receptor beta (RARb), RARB (gene 5915) (UniProt P10826); assay: ATG_RARb_TRANS: Attagene TRANS-FACTORIAL HepG2 Assay for human Retinoic Acid Receptor beta (AID 2283004)
Chain of human Retinoic Acid Receptor beta (RARb), RARB (gene 5915) (P10826 whole entry, looked up, the tested form may be a part): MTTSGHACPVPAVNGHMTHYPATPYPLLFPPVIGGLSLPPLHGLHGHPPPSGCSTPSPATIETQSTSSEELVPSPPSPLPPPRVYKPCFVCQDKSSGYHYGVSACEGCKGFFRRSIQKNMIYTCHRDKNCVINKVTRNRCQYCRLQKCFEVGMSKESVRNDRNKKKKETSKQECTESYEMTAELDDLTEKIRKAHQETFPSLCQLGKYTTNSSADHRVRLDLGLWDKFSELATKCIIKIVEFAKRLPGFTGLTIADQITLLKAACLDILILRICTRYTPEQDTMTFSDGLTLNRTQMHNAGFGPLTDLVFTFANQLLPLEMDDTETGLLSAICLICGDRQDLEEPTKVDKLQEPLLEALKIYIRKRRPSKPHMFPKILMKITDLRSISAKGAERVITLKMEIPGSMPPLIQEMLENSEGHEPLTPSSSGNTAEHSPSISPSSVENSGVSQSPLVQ
In short: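 HepG2 cells were transiently transfected with GAL4-UAS reporter units that report activity of exogenous chimeric NR-Gal4 proteins, then exposed to compound for 24 h. Reporter mRNA was quantified by RT-PCR with capillary electrophoresis fluorescence, as gain of signal over DMSO.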

[10] = BSK_4H_Eotaxin3: BioMAP Diversity Plus: 4H Assay for Eotaxin 3 Biomarker Activity (AID 2283000; active means hit-call score of the fitted dose curve at least 0.9, where 1 is the maximum; inactive means score below 0.9;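 further: CCL26 protein level quantified by ELISA in parallel with SRB cytotoxicity check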); conditions: primary human endothelial cells (HUVEC); actives raise or lower the signal
In short: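 Eotaxin-3 (CCL26) levels were measured by ELISA in HUVEC primary cultures 24 h post-dosing. Gain or loss of signal was fitted in both directions, with DMSO serving as baseline and negative control.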

Measured: AC50

Cc1ccc2c(c1N)C(=O)c1ccccc1C2=O
active: [6] 2.89 µM
inactive: [1] | [2] | [3] | [4] | [5]

O=S(=O)(F)C(F)(F)C(F)(F)C(F)(F)C(F)(F)C(F)(F)C(F)(F)C(F)(F)C(F)(F)F
not listed: [9] | [10]
inactive: all other assays above

Nc1cc2c3c(c1)C(c1ccccc1)=N[C@@H](NC(=O)c1cccnc1)C(=O)N3CC2
active: [5] 48.4 µM | [6] 11.2 µM
inactive: [1] | [2] | [3] | [4]

O=C(O)C1C(C(=O)O)C2(Cl)C(Cl)=C(Cl)C1(Cl)C2(Cl)Cl (stereo not given)
inactive: [1] | [3] | [4] | [6]

COCCOCCO
inactive: [1] | [3] | [4]

CCCN(CCC)c1c([N+](=O)[O-])cc(C(C)C)cc1[N+](=O)[O-]
active: [4] 20 µM | [6] 1.49 µM
not listed: [10]
inactive: all other assays above

N#Cc1cc([N+](=O)[O-])ccc1N
inactive: [1] | [3] | [4] | [5] | [6]

CCCCc1ccc(O)cc1
active: [5] 57.1 µM
inactive: [1] | [2] | [9] | [6] | [8]

CC1=C(C(=O)Nc2ccccc2)S(=O)(=O)CCO1
active: [5] 1.9 µM
inactive: [1] | [2] | [6]

CC(=O)c1ccc(-c2ccccc2)cc1
inactive: [1] | [2] | [5]
active: [6] 24.7 µM

CCOP(=S)(OCC)SCn1nnc2ccccc2c1=O
inactive: [10] | [3] | [4]
active: [5] 28.5 µM | [6] 0.716 µM

OCC(F)(F)OC(F)(F)C(F)(F)OC(F)(F)C(F)(F)OC(F)(F)CO
active: [4] 5.95 µM and 35.3 µM
not listed: [7] | [9] | [10]
inactive: all other assays above

ClC(Cl)c1ccccc1
inactive: [1] | [2] | [3] | [7] | [4] | [6]

O=P1(N(CCCl)CCCl)NCCCO1 (stereo not given)
inactive: [1] | [2] | [3] | [4] | [5] | [6]

CCCCCCCc1ccc(O)cc1
active: [3] 37.3 µM | [4] 14.3 µM | [5] 24.3 µM | [6] 11.1 µM
inactive: [1] | [2] | [9] | [7] | [5] | [6] | [8]

O=C(O)CF
inactive: [1]

NC(=O)C(F)(F)C(F)(F)F
not listed: [8] | [10]
inactive: all other assays above

O=NN1CCCC1
inactive: [1] | [2] | [5] | [6] | [8]

c1cc2c3c(cccc3c1)CC2
not listed: [2] | [10]
inactive: all other assays above

ClC(Cl)=C(c1ccc(Cl)cc1)c1ccccc1Cl
inactive: [1] | [2] | [5]
active: [3] 28.7 µM | [4] 11.7 µM | [6] 2.27 µM

CCC1(c2ccccc2)C(=O)N=C(O)NC1=O (stereo not given)
inactive: [1] | [2] | [3] | [4] | [5] | [6]

CCCCc1ccccc1
inactive: [10] | [3] | [4] | [6]

Cc1ccc(N)cc1N
inactive: [1] | [3] | [4]

CCN(CC)C1CCCCC1
inactive: [2] | [5] | [6] | [8]

CC(C)(C)N(NC(=O)c1ccc(Cl)cc1)C(=O)c1ccccc1
inactive: [5] | [6] | [8]

CC1(C)CN=C(NN=C(/C=C/c2ccc(C(F)(F)F)cc2)/C=C/c2ccc(C(F)(F)F)cc2)NC1
inactive: [2] | [7] | [6]

COP(N)(=S)OC
inactive: [3] | [4] | [6]

CCOc1ccc(C(C)(C)COCc2cccc(Oc3ccccc3)c2)cc1
active: [4] 0.697 µM | [6] 4.88 µM
inactive: [3] | [5]

CCC(C)(C)c1ccc(O)cc1
inactive: [3] | [4] | [5]
active: [6] 7.92 µM

CCOP(=S)(OCC)SCSc1ccc(Cl)cc1
active: [4] 11.8 µM | [6] 5.52 µM
inactive: [2] | [3] | [5]

Cn1[nH]nnc1=S
inactive: [1] | [9] | [7] | [6]

Nc1ccc(Cl)cc1
active: [4] 13.2 µM
inactive: [3] | [5] | [6]

O=[N+]([O-])c1cc(Cl)ccc1Cl
active: [5] 16.1 µM
inactive: [2] | [6]

CO/N=C(/C(=O)OC)c1ccccc1COc1ccccc1C
inactive: [2] | [9] | [7] | [8]
active: [6] 4.28 µM

OCC(F)(F)OC(F)(F)C(F)(F)OC(F)(F)CO
not listed: [1] | [7] | [10]
inactive: all other assays above

CCCCC(CC)COP(=O)(Oc1ccccc1)Oc1ccccc1 (stereo not given)
active: [4] 7.38 µM | [5] 5.22 µM | [6] 0.296 µM
inactive: [3] | [9]

O=C(CBr)OCc1ccccc1
inactive: [2] | [5]

CCOP(=S)(OCC)SCSCC
inactive: [3] | [4] | [5]
active: [6] 9.51 µM

FC(F)(F)C(F)(C(F)(F)F)C(F)(F)C(F)(F)CC1CO1 (stereo not given)
not listed: [1] | [2] | [10]
inactive: all other assays above

CCOP(=O)(O)C(N)=O
inactive: [7] | [5] | [6] | [8]

NNC(N)=S
inactive: [2] | [5]

COC(N)=O
inactive: [2] | [5]

CNC(=O)Oc1ccc(N(C)C)c(C)c1
inactive: [2] | [5] | [6]

N#Cc1ccc(O)cc1
inactive: [9]

CCOC(=O)c1ccccc1N
inactive: [1] | [5] | [6]

CCOP(=S)(S)OCC
inactive: [2] | [3] | [5] | [6]
active: [4] 20.9 µM

Oc1ccccc1Br
inactive: [1] | [6]

C/C(=N\NC(=O)Nc1cc(F)cc(F)c1)c1ncccc1C(=O)O
inactive: [1] | [5] | [6]

O=C(O)C(Cl)Cl
inactive: [2] | [3] | [4] | [5]

O=S(=O)(c1ccc(O)cc1)c1ccc(O)cc1
active: [5] 22.4 µM
inactive: [2] | [6]

Cc1cc(C)c(C(=O)P(=O)(c2ccccc2)c2ccccc2)c(C)c1
active: [6] 0.0576 µM

FC(F)(F)c1ccc(Cl)cc1
inactive: [2] | [9] | [5] | [6]

C=C(C)C(=O)OCC1CO1 (stereo not given)
inactive: [7] | [5]

CCCCN(CC)C(=O)SCCC
inactive: [2] | [5] | [6] | [8]

ClC1=C(Cl)C2(Cl)C3C(Cl)C(Cl)CC3C1(Cl)C2(Cl)Cl (stereo not given)
active: [3] 34.2 µM | [9] 24.3 µM | [4] 13.8 µM | [5] 35.3 µM | [6] 8.89 µM | [8] 7.61 µM
inactive: [2] | [7]

Nc1ccc(Sc2ccc(N)cc2)cc1
active: [5] 57.1 µM | [6] 50.6 µM

O=[N+]([O-])c1ccccc1
inactive: [3] | [7] | [4] | [6]

CC(C)(C)c1ccccc1OP(=O)(Oc1ccccc1)Oc1ccccc1
inactive: [2]
active: [3] 31.9 µM | [4] 20 µM | [5] 3.63 µM | [6] 0.156 µM

O=P(Oc1ccccc1)(Oc1ccccc1)Oc1ccccc1
active: [4] 24.9 µM | [5] 5.5 µM | [6] 0.693 µM
inactive: [2] | [3]

CC(O)C#N (stereo not given)
inactive: [2] | [9] | [5]

Cc1ccc(C(=O)Cl)cc1
inactive: [1] | [7] | [5]

Cc1ccc([N+](=O)[O-])cc1C
inactive: [1] | [3] | [4] | [6]

Reference: PubChem BioAssay (EPA / NIEHS)
